The panel holds about 79,000 compounds, 15% with a hit somewhere; the sample as a whole holds those more often. Active and inactive are the calls of the source. Cut-off read from the data, not from the text of the source: active = growth inhibition above about 70%; inactive = the rest.
Key:
[1] = NCI Yeast Anticancer Drug Screen. Data for the rad50 strain (AID 155);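 note: 0% = growth of vehicle-only cultures of the same strain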; conditions: S. cerevisiae rad50 strain growth inhibition; at 50.0 µM; active compounds read high
Outline: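 Genetically altered yeast (DNA repair pathway); compound treatment; growth inhibition vs vehicle ctrl.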

[2] = NCI Yeast Anticancer Drug Screen. Data for the mec2-1 strain (AID 157); conditions: S. cerevisiae mec2-1 strain, at 50.0 µM, active compounds read high
Outline: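 Vehicle-treated cultures served as reference for growth inhibition of compound-exposed mec2-1 yeast.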

[3] = NCI Yeast Anticancer Drug Screen. Data for the sgs1 mgt1 strain (AID 161);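 note: 0% = growth of cultures given vehicle only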; conditions: S. cerevisiae sgs1 mgt1 strain, at 50.0 µM, active compounds read high
Outline: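 Genetically altered yeast, compound exposure, growth inhibition relative to vehicle.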

[4] = NCI Yeast Anticancer Drug Screen. Data for the cln2 rad14 strain (AID 165);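 note: 0% = growth equal to vehicle treated cultures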; conditions: S. cerevisiae cln2 rad14 strain, at 50.0 µM, active compounds read high
Outline: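 Each compound was tested on cln2 rad14 yeast. Inhibition of growth was calculated against vehicle-exposed controls.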

[5] = NCI Yeast Anticancer Drug Screen. Data for the bub3 strain (AID 167); conditions: S. cerevisiae bub3 mutant strain, at 50.0 µM, active compounds read high
Outline: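 Yeast carrying a defined mutation is treated with each compound, and growth is compared with that of vehicle-exposed cells to give inhibition.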

[6] = NCI Yeast Anticancer Drug Screen. Data for the mlh1 rad18 strain (AID 175); conditions: S. cerevisiae mlh1 rad18 strain growth inhibition; at 50.0 µM; active compounds read high
Outline: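 Vehicle-treated cultures served as the reference for growth inhibition in a yeast strain carrying DNA damage repair alterations exposed to each compound.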

Measured: growth inhibition

Cc1cc(O)c(C(C)C)cc1CN1CCCCC1
inactive: [1] 0% | [2] -25.1% | [3] -14.2% | [4] 0.15% | [5] -2.85% | [6] -3.3%

O=C1C=C(Nc2ccccc2C(=O)c2ccccc2)c2ccccc2C1=O
inactive: [1] 18.9% | [2] -30.4% | [3] 6.65% | [4] 4.9% | [5] 14.8% | [6] 2.4%

CC(=O)[CH-]C(=O)c1ccccc1.CC(=O)[CH-]C(=O)c1ccccc1.CC[O-].O=C1C=C([O-])C(=O)c2ccccc21.[Ti+4]
inactive: [1] 25.4% | [2] 60.5% | [3] 63.5% | [4] 61.1% | [5] 59.9% | [6] 56.9%

O=C1N=C(C=c2ccc(=Cc3[nH]c(=O)n(CN4CCCCC4)c3O)cc2)C(=O)N1CN1CCCCC1
inactive: [1] 1.2% | [2] -6.2% | [3] 3.65% | [4] 26.4% | [5] -10.3% | [6] -7.1%

O=C(COc1ccccc1)OCCCl
inactive: [1] -7.8% | [2] -15.3% | [3] -15.4% | [4] -67.5% | [5] -25.8% | [6] -75.9%

Cc1ccc(OS(=O)(=O)c2ccccc2)cc1
inactive: [1] 36% | [2] 20.4% | [3] 49.1% | [4] -42.6% | [5] 35.2% | [6] 36.6%

NNC(=O)CCC(=O)NC1C2CC3CC(C2)CC1C3 (centres undefined)
inactive: [1] -23.6% | [2] -15.4% | [3] -18.6% | [4] -0.85% | [5] -10.7% | [6] 25.2%

Cc1ccc(S(=O)(=O)NN=C2CCCCCCCCCCC2)cc1
inactive: [1] -8.35% | [2] -21.4% | [3] -7.75% | [4] 7.45% | [5] 9.05% | [6] -1.8%

Clc1cccc(Cl)c1/C=N/Nc1nnc(N/N=C/c2c(Cl)cccc2Cl)c2ccccc12
inactive: [1] 18.8% | [2] 23.4% | [3] 56.3% | [4] 31.5% | [5] -1.4% | [6] 34.4%

COc1cc(OC)c([N+](=O)[O-])cc1/C=C/C(=O)O
inactive: [1] -5.25% | [2] -3.35% | [3] 8% | [4] 6.15% | [5] 9.95% | [6] 4.05%

COC(=O)/C(=N/O)C(C(=O)OC)C(=O)C(=O)Nc1c(Cl)cc(C)cc1S(=O)(=O)O (centres undefined)
inactive: [1] 6.4% | [2] 4.35% | [3] -22.4% | [4] -14.1% | [5] -2.9% | [6] 8.15%

CCOC(=O)C(C)c1nc2cc(C(F)(F)F)ccc2[nH]c1=O (centres undefined)
inactive: [1] 3.55% | [2] 7.1% | [3] 8.1% | [4] 7.5% | [5] 19.7% | [6] -21.2%

O=C(O)Cn1ccc(=O)c2cc([N+](=O)[O-])ccc21
inactive: [1] 41% | [2] 15.4% | [3] -11.1% | [4] 12.7% | [5] 24.9% | [6] -49%

NCCSC(O)(C(F)(F)F)C(F)(F)F
inactive: [1] 19.6% | [2] 8.85% | [3] 3.05% | [4] -15.2% | [5] 1.2% | [6] 23%

Nc1ccc2ccc3ccc(N)nc3c2n1
inactive: [1] 36% | [2] 38% | [3] 40.7% | [4] -1.8% | [5] 44.1% | [6] 17.1%

Cc1cc(C(C)(C)C)nc(C(C)(C)C)c1
inactive: [1] 13.1% | [2] 6.4% | [3] 15.2% | [4] -60.6% | [5] 0.8% | [6] -4.85%

CCCc1n[nH]c(=S)n1N1C(=S)NC(C)(C)C=C1C
inactive: [1] -1.8% | [2] -2% | [3] 18.1% | [4] -10.8% | [5] 4.1% | [6] 17.2%

C=C(C)c1ccc2c(c1)C(=O)C[C@@H]1[C@](C)(C#N)CCC[C@]21C
inactive: [1] -19.9% | [2] -16.3% | [3] 32.2% | [4] -52% | [5] 46.9% | [6] -33.9%

Cc1c(C(=O)CC(=O)C(=O)Nc2ccc(Cl)cc2)[n+](=O)c2ccccc2n1[O-]
inactive: [1] 9.9% | [2] -2.25% | [3] 0.65% | [4] 19.4% | [5] 8.35% | [6] -0.3%

Brc1ccc(CN(Cc2ccccc2)Cc2ccccc2)cc1
inactive: [1] -13.3% | [2] -8.3% | [3] 1.55% | [4] -10.4% | [5] 10.7% | [6] 4.75%

O=C(Cc1ccccc1)c1ccccc1C(=O)NCc1ccccc1
inactive: [1] -5.8% | [2] -3.45% | [3] 1.1% | [4] -66.5% | [5] 14.9% | [6] -7.1%

CC(C)(C)C(=O)NO
inactive: [1] -12.6% | [2] -12.1% | [3] -13.6% | [4] 6.8% | [5] 4.5% | [6] -0.3%

CCCCCCCCCCCCCCC1CC(=O)OC1=O (centres undefined)
inactive: [1] -22.6% | [2] -30.1% | [3] -9.55% | [4] 0.5% | [5] -10.8% | [6] -31.8%

O=NC(C[N+](=O)[O-])c1ccccc1 (centres undefined)
inactive: [1] 4.6% | [2] -21.9% | [3] 2.7% | [4] -40.7% | [5] 6.55% | [6] -24.4%

c1ccc(-c2n[nH]c3c2CCCc2ccccc2-3)cc1
inactive: [1] 4.7% | [2] -9.7% | [3] 7.35% | [4] -12% | [5] 3.3% | [6] 25.4%

CC(=O)OCCS(=O)(=O)c1c(Cl)c(Cl)c(Cl)c(Cl)c1Cl
active: [1] 95.7% | [2] 97.4% | [3] 98.9% | [4] 93.8% | [5] 95.7% | [6] 97.8%

C/C(=C(/O)c1ccc(Cl)cc1)c1nc2cc(Cl)cc([N+](=O)[O-])c2[nH]c1=O
inactive: [1] 37% | [2] 43.3% | [3] 24.6% | [4] -4.55% | [5] 18.9% | [6] 53.5%

CC(C)NC1(C#N)CCN(Cc2ccccc2)CC1
inactive: [1] -29.8% | [2] -45.1% | [3] -41.4% | [4] 10.2% | [5] -29.1% | [6] -37.5%

C[N+]1(C)C2C=CCC1CSC2 (centres undefined)
inactive: [1] 4.55% | [2] 0.15% | [3] -3.8% | [4] 3.65% | [5] 2.75% | [6] 12.8%

CN(C)CCNC(=O)Cn1cnc2cccc([N+](=O)[O-])c2c1=O
inactive: [1] 34.5% | [2] 17% | [3] 4.85% | [4] 20.6% | [5] 20.9% | [6] -34.6%

Cc1cc(C)c(COCc2c(C)cc(C)cc2C)c(C)c1
inactive: [1] 19% | [2] 10.1% | [3] -0.55% | [4] -34.1% | [5] -2% | [6] 12.8%

CCCCCCCCCCNC(=O)CCC(NC(=O)c1ccc(N(C)Cc2cnc3nc(N)nc(N)c3n2)cc1)C(=O)NCCCCCCCCCC (centres undefined)
inactive: [1] 5.7% | [2] 3.35% | [3] -4.15% | [4] 6.1% | [5] -13.2% | [6] -3.65%

Cc1ccc(-c2ccno2)cc1
inactive: [1] 1.7% | [2] 3.15% | [3] 1.25% | [4] -14.3% | [5] -8.3% | [6] 2.25%

Cc1cc(C)c(C#N)c(NN)n1
inactive: [1] -5.35% | [2] -2.8% | [3] 11.1% | [4] 12.2% | [5] -0.5% | [6] -1.05%

Cc1ccccc1C(O)(c1nccn1C)c1nccn1C
inactive: [1] 8.75% | [2] 5.5% | [3] 19.9% | [4] 9.55% | [5] 18.2% | [6] 37.3%

Cn1c(=O)c2[nH]c(CCNC(=O)c3ccccc3)nc2n(C)c1=O
inactive: [1] 2.05% | [2] -9.75% | [3] -30.2% | [4] -38.5% | [5] -40.8% | [6] -9.95%

O=C1C=CSc2ccccc2N1
inactive: [1] -2.4% | [2] 2.5% | [3] -2.15% | [4] 4.4% | [5] 2.45% | [6] 4.5%

CC1=C/C(=N\N(C)C)C(C(O)(C(F)(F)F)C(F)(F)F)C(C)(C)C1 (centres undefined)
inactive: [1] 4.75% | [2] -19.1% | [3] -10.4% | [4] 9.35% | [5] -14.7% | [6] -13%

COC(=O)CC1(O)C=CC(=O)c2ccccc21 (centres undefined)
inactive: [1] 2.35% | [2] -6.65% | [3] -3.8% | [4] -25.9% | [5] 44% | [6] -5.7%

Reference: PubChem BioAssay (NCI)
